Measurements as given in PubChem BioAssay (NCI).
Compounds without any hit were thinned out: in the full panel of roughly 79,000, 15% have a hit. Cut-off read from the data, not from the text of the source: active = growth inhibition above about 70%; inactive = the rest.

Experiments:
[1] = NCI Yeast Anticancer Drug Screen. Data for the rad50 strain (AID 155);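 note: 0% = growth of vehicle-only cultures of the same strain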; conditions: S. cerevisiae rad50 strain growth inhibition; at 50.0 µM; hits give high values
Method in brief: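 DNA repair mutant yeast, compound exposure, growth read-out; inhibition is taken relative to vehicle.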

[2] = NCI Yeast Anticancer Drug Screen. Data for the mec2-1 strain (AID 157); conditions: S. cerevisiae mec2-1 strain, at 50.0 µM, hits give high values
Method in brief: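 Readout is yeast growth inhibition, normalised to vehicle-treated controls, in the mec2-1 strain exposed to compound.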

[3] = NCI Yeast Anticancer Drug Screen. Data for the sgs1 mgt1 strain (AID 161);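 note: 0% = growth of cultures given vehicle only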; conditions: S. cerevisiae sgs1 mgt1 strain, at 50.0 µM, hits give high values
Method in brief: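 Percent growth inhibition was derived by comparing compound-exposed mutant yeast with vehicle-exposed cultures. The strain carries alterations in DNA damage repair.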

[4] = NCI Yeast Anticancer Drug Screen. Data for the cln2 rad14 strain (AID 165);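 note: 0% = growth equal to vehicle treated cultures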; conditions: S. cerevisiae cln2 rad14 strain, at 50.0 µM, hits give high values
Method in brief: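 Relative to vehicle controls, growth inhibition of compound-treated cln2 rad14 yeast was recorded.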

[5] = NCI Yeast Anticancer Drug Screen. Data for the bub3 strain (AID 167); conditions: S. cerevisiae bub3 mutant strain, at 50.0 µM, hits give high values
Method in brief: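 In this screen, a yeast mutant lacking normal mitotic checkpoint function is challenged with compound. Relative growth versus vehicle gives the inhibition value.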

[6] = NCI Yeast Anticancer Drug Screen. Data for the mlh1 rad18 strain (AID 175); conditions: S. cerevisiae mlh1 rad18 strain growth inhibition; at 50.0 µM; hits give high values
Method in brief: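 Test agents were incubated with a yeast strain of defined genotype (DNA damage repair defect). Inhibition of growth was derived by comparison with vehicle-exposed cultures.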

Measured: growth inhibition

O=C(O)c1cc(Nc2nc(Cl)nc(Cl)n2)ccc1-c1c2ccc(=O)cc-2oc2cc(O)ccc12
inactive: [1] 37.2% | [2] 21.3% | [3] 22.7% | [4] 10% | [5] -1.15% | [6] 49.5%

O=C(c1ccc(Cl)cc1)C1C(c2ccccc2)C1[N+](=O)[O-] (stereo unspecified)
inactive: [1] 11.2% | [2] -11.2% | [3] -3.2% | [4] -28.9% | [5] 16.4% | [6] 31%

N=C(N)N1CCc2ccccc2C1
inactive: [1] -5.55% | [2] 7.3% | [3] -2% | [4] -3.35% | [5] -28.9% | [6] 2.65%

O=c1c2cccnc2[nH]c2ccc3[nH]ncc3c12
inactive: [1] -17.2% | [2] -25.9% | [3] -13.4% | [4] 26.4% | [5] -30.9% | [6] 15.6%

C1CCC2(CC1)OCCS2
inactive: [1] 24.6% | [2] 1.6% | [3] 11.2% | [4] 7.8% | [5] -1.45% | [6] 6.15%

NC(=O)c1cnn(CCO)c1N
inactive: [1] 0.2% | [2] -3.35% | [3] 2.55% | [4] -15.6% | [5] 2.85% | [6] 12.6%

CCCNC(=O)/C=C\S(=O)CCC (stereo unspecified)
inactive: [1] -1.15% | [2] 2.9% | [3] 1.15% | [4] -16.5% | [5] 16.9% | [6] -2.6%

NC(=O)Nc1ccc2ccccc2c1
inactive: [1] 8.8% | [2] -9.75% | [3] 1.65% | [4] -3.95% | [5] -19.8% | [6] -5.25%

Cc1nc2c(N)cc(Cl)cc2[nH]1
inactive: [1] 13.2% | [2] 13.3% | [3] 19.6% | [4] 8.25% | [5] -7.3% | [6] 7.75%

Oc1ccccc1CN1CCOCC1 (tested in a mixture with another compound)
inactive: [1] -2.7% | [2] -7.05% | [3] 6.95% | [4] -46.2% | [5] 0.2% | [6] -6.25%

O=c1[nH]c(-c2ccccc2)nc(-c2ccccc2)c1Cc1cc2c(cc1O)OCC2
inactive: [1] -0.1% | [2] -4.05% | [3] 20.7% | [4] 2.8% | [5] 0.7% | [6] -10.6%

CCCCCCCCCCCC(=O)N/N=C/c1ccccc1OC
inactive: [1] -0.65% | [2] 7.25% | [3] -10.3% | [4] -18.8% | [5] 4% | [6] 12.6%

N#CC(C#N)=CC(C#N)C#N
inactive: [1] -10% | [2] -4.3% | [3] -12.2% | [4] -65.1% | [5] 5.1% | [6] -11.7%

Clc1ccccc1C(Nc1nc2ccccc2s1)Nc1nc2ccccc2s1
inactive: [1] 13.3% | [2] 0.8% | [3] -10.9% | [4] 4.65% | [5] -2% | [6] 17.4%

CC(=O)Nc1ccc2oc(=O)ccc2c1
inactive: [1] -19.2% | [2] -12.7% | [3] -15.4% | [4] -0.5% | [5] -4.2% | [6] -11.1%

CCCCCC(=O)/C=C/CC(CCCCCCC#N)C(CC(OC)OC)[N+](=O)[O-] (stereo unspecified)
inactive: [1] -42.2% | [2] -24.2% | [3] 0.9% | [4] 14.3% | [5] -1.75% | [6] -37.4%

CCOC(=O)Cc1csc(N=Nc2c(O)[nH]c3ccccc23)n1
inactive: [1] -2.55% | [2] -12.8% | [3] 10.6% | [4] 7.9% | [5] 5.85% | [6] 17.6%

CCC1(C#N)N=C(c2ccccc2)c2ccccc2N1C(=O)Oc1ccccc1 (stereo unspecified)
inactive: [1] 3.65% | [2] 2.65% | [3] -9.7% | [4] -15.7% | [5] 11.1% | [6] 19.6%

CCCCCn1cnc2cc(N3CCOCC3)c([N+](=O)[O-])cc2c1=O
inactive: [1] 4.9% | [2] 34.9% | [3] 5.75% | [4] 8.2% | [5] 18.2% | [6] 14.3%

COc1ccc2c(c1)CCc1c(C(C)=O)c3ccccc3n1C2
inactive: [1] 19.8% | [2] -13.3% | [3] 46.4% | [4] 15.2% | [5] 47.1% | [6] 2.15%

O=C(O)c1ccc(CS(=O)c2ccccc2)c([N+](=O)[O-])c1 (stereo unspecified)
inactive: [1] 8.2% | [2] -0.7% | [3] -1.45% | [4] 14.4% | [5] -4.9% | [6] 24.7%

CC12CCCC(C(=O)O)(C1)[C@H](C(C)(C)C(=O)O)CC2 (stereo partly specified)
inactive: [1] -29.5% | [2] -40.9% | [3] -15.7% | [4] 8.75% | [5] -4.2% | [6] -10.8%

CCCc1ccc(N)cc1
inactive: [1] 3.25% | [2] -38.4% | [3] -9.1% | [4] -18.1% | [5] -24.4% | [6] -15.7%

O=c1[nH]cnc2sc3c(c12)CCC3
inactive: [1] 30.6% | [2] 6.9% | [3] 14.2% | [4] 13.4% | [5] 3.1% | [6] 1.55%

O=C(Nc1cccc(Cl)c1)ON1C(=O)C2C(C1=O)C1(Cl)C(Cl)C(Cl)C2(Cl)C1(Cl)Cl (stereo unspecified)
inactive: [1] 0.4% | [2] 19.4% | [3] -15.8% | [4] -1.35% | [5] -24% | [6] -16.1%

Cc1cccc(C)c1/[N+]([O-])=C/c1cccc([N+](=O)[O-])c1
inactive: [1] -1.8% | [2] -31.1% | [3] -3.3% | [4] -29.4% | [5] 10% | [6] -2.25%

O=C(c1ccc(Cl)cc1)C(c1ccccc1)N1CCCCC1 (stereo unspecified)
inactive: [1] 2.05% | [2] -8.15% | [3] -0.1% | [4] -45.8% | [5] -1.6% | [6] 6.85%

NC(N)=NC(N)=Nc1ccc(C(=O)O)cc1
inactive: [1] -7.4% | [2] 5.95% | [3] -26.8% | [4] -29.2% | [5] -68% | [6] -4%

Cc1ncc([N+](=O)[O-])n1CCNC(=O)CCCCCn1ccnc1[N+](=O)[O-]
inactive: [1] 3.1% | [2] -4.05% | [3] -9.45% | [4] 19.7% | [5] -6.15% | [6] -35.2%

Cc1ccc(N)cc1S(=O)(=O)O
inactive: [1] 29.8% | [2] -10.6% | [3] -9.45% | [4] -14.8% | [5] 3% | [6] 21.6%

COC1C(OC(N)=O)C(O)C(Oc2ccc3c(O)c(NC(=O)c4ccc(O)c(CC=C(C)C)c4)c(=O)oc3c2C)OC1(C)C (stereo unspecified)
inactive: [1] 7.2% | [2] -23.4% | [3] 1.7% | [4] -6.1% | [5] 9.1% | [6] 26.4%

Cc1ccc(S(=O)(=O)OCCN(CCO)c2cn(C(c3ccccc3)(c3ccccc3)c3ccccc3)c(=O)n(C(c3ccccc3)(c3ccccc3)c3ccccc3)c2=O)cc1
inactive: [1] -2.1% | [2] 17.8% | [3] 3.7% | [4] -6.8% | [5] -4.3% | [6] 24.3%

Oc1ccc(O)c(-c2ccccc2)c1
inactive: [1] 61.5% | [2] 36.2% | [3] 53.2% | [4] 51% | [5] 33.6% | [6] 44%

c1ccc2c(c1)SCCCSCCCS2
inactive: [1] -4.35% | [2] -4.6% | [3] -5.45% | [4] -9.4% | [5] 9.15% | [6] -11.4%

CC(=O)Nc1ccc2c(c1)C(N1CCCCC1)c1ccccc1-2 (stereo unspecified)
inactive: [1] -42.2% | [2] -17.8% | [3] 4.2% | [4] -40.1% | [5] -2.6% | [6] -5.4%

Cc1ccc(NC(=O)CCc2cc(C(C)(C)C)nc(=S)[nH]2)cc1C
inactive: [1] -36.6% | [2] -27.5% | [3] -46.5% | [4] -30.6% | [5] -35.8% | [6] -34%

N#C/C(=C/c1ccc(Cl)cc1)C(=O)O
inactive: [1] 6.35% | [2] -2.35% | [3] -13.3% | [4] 6.35% | [5] -0.15% | [6] 21.1%

CN=C(NC)C(c1ccccc1)c1ccccc1
inactive: [1] -0.5% | [2] -9.7% | [3] -5.7% | [4] -15.8% | [5] -5.8% | [6] -9.3%

O=C(CCCN1CCC(Nc2ccccc2)(c2nnnn2C2CCCCC2)CC1)c1ccc(F)cc1
inactive: [1] -7.05% | [2] -16.2% | [3] 0.3% | [4] 11.1% | [5] 1.25% | [6] 7.15%

COC(=O)[C@]1(C)CCCn2c(=O)n(-c3ccccc3)c(=O)n21
inactive: [1] 13.9% | [2] 11.3% | [3] -6.65% | [4] 9.75% | [5] 13.8% | [6] -21.6%

CCc1nc(N)nc(N)c1-c1ccc(Cl)c(N=CN(C)C)c1
inactive: [1] 31.8% | [2] 23.1% | [3] 26.9% | [4] 29.8% | [5] 16.6% | [6] 51.5%
